{"source": "PubChem BioAssay (NCI)", "note": "About 83,000 compounds went through this panel and 20% of them were active in at least one assay; those are over-represented in the sample as a whole.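 Values shown are percent growth following 48 h exposure of cells in 96-well plates to a single concentration of compound; below 10 was considered active.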 Unmarked numbers belong to inactive results. Activity calls are given as the source filed them.", "data": [{"tested_on": "NCI/ADR-RES ovarian", "test": "NCI-60 one-dose screen, 48 h (100 = growth as untreated, 0 = no growth, -100 = all killed)", "settings": "10 µM unless noted", "values": [{"smiles": "CC1=NN(c2ccccc2Cl)C(=O)/C1=C\\c1cn(S(=O)(=O)c2ccc(C)cc2)c2ccccc12", "growth": "85.1%"}, {"smiles": "O=c1c(O)cccn1CCCNCCCN(CCCn1cccc(O)c1=O)CCCn1cccc(O)c1=O", "growth": "101%"}, {"smiles": "O=C1OCC/C1=C\\OCCCO/C=C1\\CCOC1=O", "growth": "104%"}, {"smiles": "O=C(Nc1cccc2ccccc12)c1cc2c(cc1Br)OCO2", "growth": "92.5%"}, {"smiles": "NC(=O)SCC(=O)Nc1ccccc1-c1ccccc1", "growth": "106%"}, {"smiles": "Cn1[nH]cc(/C=N/C(N)=O)c1=O", "growth": "108%"}, {"smiles": "c1ccc2c(c1)[nH]c1c2cc[n+]2cc3c(cc12)CCCC3", "growth": "97.7%"}, {"smiles": "CN1CCCC1c1cccnc1", "note": "(stereo not given)", "growth": "-37% (active)"}, {"smiles": "Cn1cc(-c2nc(-c3c[nH]c4ncccc34)cs2)c2cccnc21", "growth": "44.7%"}, {"smiles": "S=C(c1ccccc1)N1CCN(c2cccc(Cl)c2)CC1", "growth": "103%"}, {"smiles": "O=C1NC(=O)/C(=C\\c2ccccc2)C2=C1CCCC2", "growth": "61.2%"}, {"smiles": "C[C@]12CC[C@@H]3c4ccc(O)c([N+](=O)[O-])c4CC[C@H]3[C@@H]1CC[C@@H]2NS(=O)(=O)c1ccc(C(F)(F)F)cc1", "growth": "27.7%"}, {"smiles": "O=C(Oc1ccc[nH]c1=O)c1cccc(Cl)c1", "growth": "99.1%"}, {"smiles": "COc1ccc(Cn2cc3c(c2-c2ccccc2)CCc2cncnc2-3)cc1", "growth": "12.3%"}, {"smiles": "C[n+]1ccc(Nc2ccc(NC(=O)c3ccc(Nc4cc[n+](C)c5ccc(N)cc45)cc3)cc2)cc1", "growth": "99.4%"}, {"smiles": "Cc1cc2c(cc1[N+](=O)[O-])NC(CNC(C)C)CC2", "note": "(stereo not given)", "growth": "95.1%"}, {"smiles": "CC(=O)Oc1c(C)c(OC(C)=O)c2c(c1C(C)=O)OC1CC(=O)C(C(C)=O)=C(O)C21C", "note": "(stereo not given)", "growth": "80.7%"}, {"smiles": "CCOC(=O)c1c2c(c(C)n1Cc1ccc(OC)cc1)-c1nc(N)ncc1CC2", "growth": "104%"}, {"smiles": "COc1ccc2nccc(/C=C/c3ccnc4ccc(OC)cc34)c2c1", "growth": "101%"}, {"smiles": "Cc1cc2cn3c4cccnc4[nH]c(=O)c3c2cc1C", "growth": "9.65% (active)"}, {"smiles": "COc1ccc2nc(-c3ccc(-n4cncc4-c4ccc(OC)c(N)c4)cc3)sc2c1", "growth": "115%"}, {"smiles": "COc1cc2c(c(OC)c1OC)CCc1cnoc1-2", "growth": "94.3%"}, {"smiles": "C=C(C)[C@H]1CC/C(C)=C/CC[C@]2(C)O[C@H]2CC/C(C=O)=C\\C1O", "note": "(stereo not given in full)", "growth": "109%"}, {"smiles": "COc1ccc2c(c1)[nH]c(=O)c1c3cc(OC)c(OC)cc3cn21", "growth": "14.8%"}, {"smiles": "Nc1nc(Cl)c2[nH]cnc2n1", "growth": "51%"}, {"smiles": "O=C(Nc1ncc([N+](=O)[O-])s1)c1cccc([N+](=O)[O-])c1", "growth": "39.9%"}, {"smiles": "Cc1ccc([N+](=O)[O-])cc1NC(=O)Nc1cccc(F)c1", "growth": "64.3%"}, {"smiles": "OC(CCC(O)(c1ccccc1)c1ccccc1)(c1ccccc1)c1ccccc1", "growth": "68.9%"}, {"smiles": "COc1ccc(/C(=C2\\O[C@@H]([C@H](O)CO)[C@H]3OC(C)(C)O[C@@H]23)c2cc(OC)c(OC)c(OC)c2)cc1O", "growth": "24.5%"}, {"smiles": "CCC(c1ccccc1)c1noc(CCN(CC)CC)n1", "note": "(stereo not given)", "growth": "105%"}, {"smiles": "O=C(Nc1ccc(Nc2ccncc2)cc1)c1ccc(Nc2ccnc3ccc([N+](=O)[O-])cc23)cc1[N+](=O)[O-]", "growth": "52%"}, {"smiles": "CC12CCCCC1C(C(N)=O)C(=O)O2", "note": "(stereo not given)", "growth": "102%"}, {"smiles": "CCOC(=O)c1c2c(c(C)n1Cc1ccccc1)-c1nc(N)ncc1CC2", "growth": "101%"}, {"smiles": "Nc1ncc(-c2cnn(C3CCNCC3)c2)cc1-c1nc2cc(Cl)ccc2o1", "growth": "-50.5% (active)"}, {"smiles": "COc1ccc(OC)c2c1[nH]c(=O)c1c3ccccc3cn21", "growth": "-6.09% (active)"}, {"smiles": "CCC(CCC(C)C1CCC2C3CC=C4CC(O)CCC4(C)C3CCC12C)C(C)C", "note": "(stereo not given) (tested in a mixture with another compound)", "growth": "59.6%"}, {"smiles": "CCOC(=O)c1c(C)nc(C)c(C(=O)OCC)c1-c1cccnc1", "growth": "103%"}]}, {"tested_on": "T-47D breast", "test": "NCI-60 one-dose screen, 48 h (100 = growth as untreated, 0 = no growth, -100 = all killed)", "settings": "10 µM unless noted", "values": [{"smiles": "CC1=NN(c2ccccc2Cl)C(=O)/C1=C\\c1cn(S(=O)(=O)c2ccc(C)cc2)c2ccccc12", "growth": "91.5%"}, {"smiles": "O=c1c(O)cccn1CCCNCCCN(CCCn1cccc(O)c1=O)CCCn1cccc(O)c1=O", "growth": "101%"}, {"smiles": "O=C1OCC/C1=C\\OCCCO/C=C1\\CCOC1=O", "growth": "103%"}, {"smiles": "O=C(Nc1cccc2ccccc12)c1cc2c(cc1Br)OCO2", "growth": "83.9%"}, {"smiles": "NC(=O)SCC(=O)Nc1ccccc1-c1ccccc1", "growth": "132%"}, {"smiles": "Cn1[nH]cc(/C=N/C(N)=O)c1=O", "growth": "104%"}, {"smiles": "c1ccc2c(c1)[nH]c1c2cc[n+]2cc3c(cc12)CCCC3", "growth": "-13.8% (active)"}, {"smiles": "CN1CCCC1c1cccnc1", "note": "(stereo not given)", "growth": "110%"}, {"smiles": "Cn1cc(-c2nc(-c3c[nH]c4ncccc34)cs2)c2cccnc21", "growth": "51.4%"}, {"smiles": "S=C(c1ccccc1)N1CCN(c2cccc(Cl)c2)CC1", "growth": "96.9%"}, {"smiles": "O=C1NC(=O)/C(=C\\c2ccccc2)C2=C1CCCC2", "growth": "198%"}, {"smiles": "C[C@]12CC[C@@H]3c4ccc(O)c([N+](=O)[O-])c4CC[C@H]3[C@@H]1CC[C@@H]2NS(=O)(=O)c1ccc(C(F)(F)F)cc1", "growth": "18.6%"}, {"smiles": "O=C(Oc1ccc[nH]c1=O)c1cccc(Cl)c1", "growth": "99.2%"}, {"smiles": "COc1ccc(Cn2cc3c(c2-c2ccccc2)CCc2cncnc2-3)cc1", "growth": "46.7%"}, {"smiles": "Cn1cc(-c2csc(-c3cn(C)c4ncccc34)n2)c2cc(Br)cnc21", "growth": "77%"}, {"smiles": "C[n+]1ccc(Nc2ccc(NC(=O)c3ccc(Nc4cc[n+](C)c5ccc(N)cc45)cc3)cc2)cc1", "growth": "102%"}, {"smiles": "Cc1cc2c(cc1[N+](=O)[O-])NC(CNC(C)C)CC2", "note": "(stereo not given)", "growth": "86.3%"}, {"smiles": "CC(=O)Oc1c(C)c(OC(C)=O)c2c(c1C(C)=O)OC1CC(=O)C(C(C)=O)=C(O)C21C", "note": "(stereo not given)", "growth": "103%"}, {"smiles": "CCOC(=O)c1c2c(c(C)n1Cc1ccc(OC)cc1)-c1nc(N)ncc1CC2", "growth": "105%"}, {"smiles": "COc1ccc2nccc(/C=C/c3ccnc4ccc(OC)cc34)c2c1", "growth": "98.4%"}, {"smiles": "Cc1cc2cn3c4cccnc4[nH]c(=O)c3c2cc1C", "growth": "-21.3% (active)"}, {"smiles": "COc1ccc2nc(-c3ccc(-n4cncc4-c4ccc(OC)c(N)c4)cc3)sc2c1", "growth": "102%"}, {"smiles": "COc1cc2c(c(OC)c1OC)CCc1cnoc1-2", "growth": "97.7%"}, {"smiles": "C=C(C)[C@H]1CC/C(C)=C/CC[C@]2(C)O[C@H]2CC/C(C=O)=C\\C1O", "note": "(stereo not given in full)", "growth": "102%"}, {"smiles": "COc1ccc2c(c1)[nH]c(=O)c1c3cc(OC)c(OC)cc3cn21", "growth": "74.1%"}, {"smiles": "Nc1nc(Cl)c2[nH]cnc2n1", "growth": "103%"}, {"smiles": "O=C(Nc1ncc([N+](=O)[O-])s1)c1cccc([N+](=O)[O-])c1", "growth": "24.7%"}, {"smiles": "Cc1ccc([N+](=O)[O-])cc1NC(=O)Nc1cccc(F)c1", "growth": "29.8%"}, {"smiles": "OC(CCC(O)(c1ccccc1)c1ccccc1)(c1ccccc1)c1ccccc1", "growth": "94.1%"}, {"smiles": "COc1ccc(/C(=C2\\O[C@@H]([C@H](O)CO)[C@H]3OC(C)(C)O[C@@H]23)c2cc(OC)c(OC)c(OC)c2)cc1O", "growth": "102%"}, {"smiles": "CCC(c1ccccc1)c1noc(CCN(CC)CC)n1", "note": "(stereo not given)", "growth": "94.4%"}, {"smiles": "O=C(Nc1ccc(Nc2ccncc2)cc1)c1ccc(Nc2ccnc3ccc([N+](=O)[O-])cc23)cc1[N+](=O)[O-]", "growth": "62.2%"}, {"smiles": "CC12CCCCC1C(C(N)=O)C(=O)O2", "note": "(stereo not given)", "growth": "114%"}, {"smiles": "CCOC(=O)c1c2c(c(C)n1Cc1ccccc1)-c1nc(N)ncc1CC2", "growth": "86.4%"}, {"smiles": "Nc1ncc(-c2cnn(C3CCNCC3)c2)cc1-c1nc2cc(Cl)ccc2o1", "growth": "-77.4% (active)"}, {"smiles": "COc1ccc(OC)c2c1[nH]c(=O)c1c3ccccc3cn21", "growth": "-48.3% (active)"}, {"smiles": "CCC(CCC(C)C1CCC2C3CC=C4CC(O)CCC4(C)C3CCC12C)C(C)C", "note": "(stereo not given) (tested in a mixture with another compound)", "growth": "95.3%"}, {"smiles": "CCOC(=O)c1c(C)nc(C)c(C(=O)OCC)c1-c1cccnc1", "growth": "92%"}]}]}
